Hits are enriched below; roughly 3.5% of the tested compounds scored in any of these assays.
FadD28 binding: inhibitors of FadD28 bisubstrate probe binding, primary screen, biochemical, fluorescence polarization, single point; Mycobacterium tuberculosis FadD28 fatty-acid-AMP ligase; inhibition, % at 12.5 µM; hit rate 0.22% among 360,000; in the data active = inhibition above about 8.5%, passing the limit was not always enough; inconclusive = no clear call, values can overlap the other calls
Mtb UGM inh: M. tuberculosis UGM enzyme inhibitors, primary screen, biochemical, fluorescence polarization, single point. UDP-galactopyranose mutase (Mycobacterium tuberculosis (strain ATCC 25618 / H37Rv)), …. purified UGM, fluorescence polarization probe displacement. inhibition, % at 10 µM. hit rate 0.06% among 320,000; in the data active = inhibition above about 10%, passing the limit was not always enough; inconclusive = no clear call, values can overlap the other calls
Mtb hypoxia inh: PubChem AID 1159583; fluorescence inhibition, % (test concentration not listed); hit rate 0.1% among 300,000; M. tuberculosis hypoxia-regulated fluorescent reporter, fluorescence; in the data active = fluorescence inhibition mostly above about 23%, no sharp cut-off; inactive = mostly below about 17%
Mtb FBA inh: Mtb FBA enzyme inhibitors, primary screen, biochemical, fluorescence, strain H37Rv | Fructose-bisphosphate aldolase (Mycobacterium tuberculosis (strain ATCC 25618 / H37Rv)), … | purified M. tuberculosis FBA, fluorescence read-out | inhibition, % at 1 µM | hit rate 2.3% among 360,000; in the data active = inhibition above about 27%;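 note: 0% = vehicle and 100% = reference inhibitor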
Target sequence (P9WQA3 whole entry, looked up): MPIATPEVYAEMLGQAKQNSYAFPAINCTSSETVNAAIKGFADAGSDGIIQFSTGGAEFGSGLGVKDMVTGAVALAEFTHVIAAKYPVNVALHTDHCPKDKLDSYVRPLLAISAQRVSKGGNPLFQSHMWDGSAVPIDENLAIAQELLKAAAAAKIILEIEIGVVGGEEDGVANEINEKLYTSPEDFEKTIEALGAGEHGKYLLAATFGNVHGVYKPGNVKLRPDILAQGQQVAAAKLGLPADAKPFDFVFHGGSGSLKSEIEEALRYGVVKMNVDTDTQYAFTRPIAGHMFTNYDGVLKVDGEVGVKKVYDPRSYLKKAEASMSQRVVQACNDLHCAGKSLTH
Rv3671c protease: Rv3671c serine protease inhibitors, primary screen, biochemical, fluorescence polarization, M. tuberculosis H37Rv; P9WHR9; inhibition, % at 5.96 µM; hit rate 0.048% among 320,000; AID 2606, 2010;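 note: extracellular domain of Rv3671c used as enzyme; 0% = enzyme with DMSO and 100% = no enzyme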
GDH-TPI counter: GDH-TPI coupling enzyme inhibitors, primary screen, artefact control for M. tuberculosis FBA inhibitor project, biochemical, absorbance, full deck; GDH-TPI coupled enzyme counterscreen, NADH absorbance; inhibition, % at 4.8 µM; AID 588335, 2011; hit rate 1.2% among 360,000; in the data active = inhibition above about 30%;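 note: 0% = DMSO wells and 100% = wells lacking the enzyme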
Rv3671c cf: Rv3671c serine protease inhibitors, retest, confirmation, biochemical, fluorescence polarization, M. tuberculosis H37Rv | hit rate 40% among 140 | shares compounds with Rv3671c protease | inhibition, % at 5.96 µM
DNA intercalat: DNA intercalation detected by acridine orange polarization counter-screen | AC50, µM | shares compounds with Mtb UGM inh | hit rate 60% among 35 | acridine orange-DNA binding, fluorescence polarization;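 active = fitted AC50 no greater than ten times the top concentration tested, cut at about 17 µM in these data; inconclusive = flat fit with 30 to 70% signal change, or an unreliable fit; inactive = AC50 beyond ten times the top concentration tested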
The depositor's hits bear a star; i = inactive; ? = inconclusive; / = no result given. Cut-off read from the data, not from the text of the source, unless noted: active = inhibition above about 38%; inactive = the rest.

SMILES | FadD28 binding | Mtb UGM inh | Mtb hypoxia inh | Mtb FBA inh | Rv3671c protease | GDH-TPI counter | Rv3671c cf | others
O=C(O)c1cccc2c1NC(C(=O)O)C1CC(Sc3ccccc3[N+](=O)[O-])C(Cl)C21 (configuration not stated) | 55* | -1 | 20 | -14 | 50* | 12 | 24
COc1ccccc1CNCc1ccc(OC)c2ccccc12 | -4 | -2 | 2 | 2 | 8 | -6 | /
C=CCn1c(N)c(C(=O)Nc2cccc(C)c2)c2nc3ccccc3nc21 | -6 | -1 | 8 | 8 | -4 | 22 | /
Cn1c(=O)c(NCCO)c2c3c(cccc31)C(=O)c1ccccc1-2 | 7 | 98* | / | -2 | 122* | 5 | 132*
COc1cnc(NS(=O)(=O)c2ccc(N)cc2)nc1 | -2 | -3 | 9 | 6 | 85* | 11 | -6
CSc1ccc(C=NNC(=O)CN2CCN(Cc3ccccc3Cl)CC2)cc1 | / | / | 0 | / | / | / | /
CCNc1c2c3c(cccc3n(C)c1=O)C(=O)c1ccccc1-2 | / | 22* | -3 | / | 60* | / | 53*
CC1Oc2ccccc2C=C1C=NNC(=O)[C@@H](C)NC(=O)OC(C)(C)C (some centres not stated) | / | / | 0 | / | / | / | /
CSC[C@@H]1NC(=S)N(c2ccc(C)cc2)C1=O | 0 | 1 | 8 | 1 | 91* | 8 | 83*
CC1=NN(c2ccccc2)C(=O)/C1=C/c1c(O)n(-c2ccc(F)c(Cl)c2)[nH]c1=O | / | -2 | 12 | / | 48* | / | 15
N#CCC(=O)Nc1ccc(C(=O)OCC(=O)Nc2ccccc2Sc2ccccc2)cc1 | -7 | -1 | -5 | 4 | 81* | 4 | -78
O=C(C=Cc1ccc(S(=O)(=O)N2CCOCC2)cc1)NC(=S)NCCCn1ccnc1 | / | / | 5 | / | / | / | /
Nc1nonc1-n1nnc(C(=O)NN=Cc2ccccc2Cl)c1COc1ccc(F)cc1 | / | / | -11 | / | / | / | /
CCCCNc1c2c3c(cccc3n(C)c1=O)C(=O)c1ccccc1-2 | 5 | 28* | -26 | -20 | 43* | 2 | 57*
COc1ccccc1NC(=O)CCC(=O)NN=C(C)c1ccc(C)cc1 | / | / | 1 | / | / | / | /
CCC(C)C(N)c1cn(C(CCC(=O)O)C(=O)N2CCNCC2)nn1 (configuration not stated) | / | / | 2 | / | / | / | /
COc1ccc(CCNC(=O)c2cc(Cl)nc3ccccc23)cc1 | -6 | -2 | 6 | -1 | 2 | 8 | /
C=CCN1c2ccccc2[C@]23CC(C(=O)OC)N(C(C)=O)C2=NC(C(=O)OC)=C(C(=O)OC)C13 (some centres not stated) | / | / | 0 | / | / | / | /
CC1=C(C(N)=O)C(c2cccs2)n2nc(-c3cccc(C)c3)nc2N1 (configuration not stated) | -1 | -1 | 2 | 4 | 43* | 10 | 52*
CCCCCCCCCCCCCCCC[n+]1ccc(/C=N/O)cc1 | -2 | -2 | / | -3 | 59* | -5 | 72* | DNA intercalat=>35
Cc1cc(C[n+]2ccsc2N)c2ncccc2c1 | -2 | -1 | 7 | 0 | -5 | 8 | /
O=C(CCCN1C(=O)c2cccc3cccc(c23)C1=O)N1CCN(c2ccccc2)CC1 | -1 | 3 | 0 | 8 | 3 | 17 | / | DNA intercalat=>35
COc1ccc2c3c(cccc13)C(=O)CC2 | 47* | 79* | 7 | -3 | / | 9 | / | DNA intercalat=>35
Cc1cccc(NC(=O)C2=C(O)c3ccccc3N(C)S2(=O)=O)c1 | -17 | 0 | 10 | 0 | -8 | 13 | /
O=C(N/N=C/c1cccnc1)c1cccc(NC(=O)c2cccc(Br)c2)c1 | -4 | -1 | / | -2 | 61* | -1 | -125
SMILES | FadD28 binding | Mtb UGM inh | Mtb hypoxia inh | Mtb FBA inh | Rv3671c protease | GDH-TPI counter | Rv3671c cf | others
COC(=O)C1=C(c2ccc(S(C)(=O)=O)cc2)CC2CCC1N2C(=O)NC1CC1 (configuration not stated) | / | / | 4 | / | / | / | /
O=C(N/N=C/c1cc(Br)ccc1O)c1ccncc1 | -8 | -4 | / | 0 | 41* | 11 | 9
N#CC(C#N)=C1C=C2C=C(N3CCCCC3)CCC2CC1 (configuration not stated) | / | -8 | i | / | 51* | / | 36
Nc1cc(C(=O)O)c(N)c2c1C(=O)c1ccccc1C2=O | 8.3* | 3 | 17 | -3 | 61* | 9 | 52*
O=C(NC1CCN(C(=O)c2cccc([N+](=O)[O-])c2)CC1)c1ccccc1 | 0 | 2 | 2 | -1 | 144* | 3 | -4
CC(C)(C)c1ccc(-c2nc(C#N)c(NCc3cccnc3)o2)cc1 | -2 | 0 | 4 | 13 | 3 | 12 | /
CCN(CC)CCN1C(=O)c2ccccc2NC1c1ccc(N(C)C)cc1 (configuration not stated) | -6 | 0 | / | 13 | -5 | 0 | /
COC(=O)C1=CC(C(=O)OC)C2C3=C(C(=O)[C@@]2(C)NC(=O)c2ccccc2)C(C)C(C(=O)OC)=C(C(=O)OC)C3C1 (some centres not stated) | / | / | 4 | / | / | / | /
CCCSc1ccc(C2C3C(=O)N(C)C(=O)C3[C@]3(C(=O)OC)CCCN23)cc1OC (some centres not stated) | / | / | 3 | / | / | / | /
Cc1cc(C)c(-c2cc(NC(=O)COC(=O)c3ccc(NC(=O)CC#N)cc3)n(-c3ccccc3)n2)cc1C | 6 | -1 | -6 | 1 | 42* | 8 | -197
COCCCn1c(=N)c(C(=O)NCc2ccc3c(c2)OCO3)cc2c(=O)n3cccc(C)c3nc21 | 0 | / | -4 | -2 | / | 4 | /
O=C(CSCc1ccc([N+](=O)[O-])cc1)NN=Cc1ccncc1 | / | / | 9 | / | / | / | /
Cc1n[nH]c(=O)c2c(NC(=O)CSc3nc4ccccc4c(=O)n3CCCOC(C)C)oc(C)c12 | -3 | 0 | / | 2 | 92* | -2 | -2
CC(=O)Oc1ccc2c(c1)Oc1cc(OC(C)=O)ccc1C21OC(=O)c2ccccc21 | 41* | ? | i | -6 | 122* | -5 | 123*
Cc1ccc(C(=O)CSc2nc(-c3ccccc3)ccc2C#N)cc1 | -2 | 1 | -9 | 1 | -4 | 3 | /
CCN(CC)c1ccc(C(=O)NN=C(C)c2cccc(OC)c2)cc1 | / | / | 11 | / | / | / | /
O=C(NN=C1CC2C=CCC12)c1ccc(Br)o1 (configuration not stated) | / | / | 1 | / | / | / | /
CCOC(=O)c1sc(NC(=O)c2ccc(OC)cc2)nc1C | -3 | -2 | 0 | 5 | -5 | 6 | /
O=C(CSc1c(F)c(F)cc(F)c1F)Nc1ccc(C2SCCS2)cc1 | 0 | 1 | 1 | 2 | 164* | -3 | -5

Screens from PubChem.
